SMILES strings stand for the structures. This is part of a sample that, as a whole, favours compounds with a hit. Of some 83,000 tested, about 20% had one in any assay.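 Single-concentration screen, 48 h exposure, 96-well plates. Endpoint: percent growth. Below 10 = active.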 Values without a mark were called inactive. Calls of active or inactive are those of the source.

We go through nine molecules from PubChem BioAssay (NCI).

Test in all cases: NCI-60 one-dose screen, 48 h (100 = growth as untreated, 0 = no growth, -100 = all killed)
Holding throughout (details): 10 µM unless noted

The subject of test [1] is SK-MEL-2 melanoma.
Test [2] has as its system EKVX NSCLC.
In test [3] the test system is SN12C renal.
For test [4], the system named is UO-31 renal.
Test [5] deals with TK-10 renal.
The subject of test [6] is ACHN renal.
Test [7] deals with CAKI-1 renal.
Test [8] deals with CCRF-CEM leukemia.
The subject of test [9] is MOLT-4 leukemia.
Test [10] concerns SR leukemia.
For test [11], the system named is RPMI-8226 leukemia.
The test system of test [12] is OVCAR-5 ovarian.
Test [13] relates to OVCAR-4 ovarian.
For test [14], the system named is SK-OV-3 ovarian.
Test [15] has as its system IGROV1 ovarian.
In test [16] the test system is OVCAR-3 ovarian.
For test [17], the system named is HS 578T breast.
Test [18] has as its system NCI/ADR-RES ovarian.
In test [19] the test system is OVCAR-8 ovarian.
The subject of test [20] is A498 renal.

Turning to `FC(F)(F)c1[nH]ncc1-c1nc2ccc3n[nH]c(C#Cc4cccnc4)c3c2c2c1CCCC2`, the growth in test [1] is 65.8%; in [2] it was 30.1%; in test [3], 37.9%; in test [4], 19.8%; in test [5] it was 46.4%; in test [6], 22.6%. Besides, the growth in test [7] is -7% (active); in test [8] it was 25.2%; in [9], 14.9%; in test [10], 14.2%; in [11] it was 47.7%; in [12] it was 67.3%. Besides, the growth in [13] was 80.5%; in test [14], 27.8%; in [15] it was 17.8%; in test [16] it was 54.2%; in test [17] it was 13.8%; in test [18], 72.1%.
With `COc1cc(/C=C/C(=O)Nc2cccnc2Nc2ccc(F)cc2)cc(OC)c1OC`, the growth is 68.4% in test [1]; 92.5% in test [2]; 109% in [3]; 89.2% in test [4]; 103% in test [5]; 102% in test [6]. The growth is 88.6% in test [7]; 85% in test [8]; 87.5% in test [9]; 82.5% in [10]; 69.1% in test [11]; 81.7% in test [19]. For the same molecule, the growth in [12] was 105%; in test [13], 93%; in test [14] it was 107%; in [15], 139%; in [16], 113%; in test [17], 99.4%. In test [18], the growth is 101%.
In the case of `Cc1cc(N[C@@H]2CCC[C@H](Nc3ccnc4cc(Cl)ccc34)C2)nc(N2CCCCCC2)n1`, the growth was -75.7% (active) in [1]; 7.62% (active) in test [2]; -74.8% (active) in test [3]; -95.6% (active) in test [4]; -67.7% (active) in [5]; -85.5% (active) in [6]. Besides, the growth in test [20] is -87.6% (active); in test [8] it was -23.1% (active); in [9] it was -18.5% (active); in test [10], -57.4% (active); in test [11], -52.2% (active); in test [19], -43% (active). For the same molecule, the growth is -15.8% (active) in test [12]; -5.16% (active) in [13]; -51.9% (active) in test [14]; -58.8% (active) in test [16]; -46.8% (active) in [17]; -39.8% (active) in [18].
Take `COc1ccc(SC2c3ccc(C)cc3Oc3nc(N)c(C#N)c(N)c32)cc1` (centres undefined): the growth in [1] is -59.8% (active); in [2] it was -10.8% (active); in test [3], -94.3% (active); in test [4] it was -95.9% (active); in test [5], -97.9% (active); in test [6], -98.1% (active). Also, the growth in test [20] is 28.7%; in test [8], -33.5% (active); in test [9] it was -24.7% (active); in test [10], -28% (active); in test [11] it was -34.2% (active); in test [19], -89.1% (active). The growth in test [12] is 5.64% (active); in test [13], -93.5% (active); in [14], 44.9%; in test [15], -82.8% (active); in test [16], -93.7% (active); in test [17], 3.13% (active). For the same molecule, the growth in test [18] is 1.24% (active).
On to `CN1C(=O)C2(SCC(C(=O)NCc3ccccc3)N2C(=O)C2CCCCC2)c2ccccc21` (centres undefined), for which the growth is 81.8% in [1]; 86.8% in test [2]; 102% in test [3]; 64% in test [4]; 115% in test [5]; 104% in test [6]. The growth was 98.9% in test [20]; 102% in [8]; 78.7% in test [9]; 83.3% in [10]; 95% in test [11]; 92% in [19]. In addition, the growth in test [12] was 105%; in [13], 88.1%; in test [14] it was 114%; in [15], 88%; in test [16], 90.5%; in test [17], 89.3%. Moreover, in test [18], the growth is 94.2%.
Turning to `CSc1ccc(SC2c3ccc(C)cc3Oc3nc(N)c(C#N)c(N)c32)cc1` (centres undefined), the growth in test [1] was -58.9% (active); in [2] it was -48.6% (active); in test [3] it was -98% (active); in [4], -99.2% (active); in test [5] it was -97% (active); in test [6], -96.6% (active). For the same molecule, the growth in test [20] was 4.22% (active); in test [8], -37% (active); in test [9], -17.9% (active); in test [10], -22.9% (active); in [11], -38% (active); in test [19], -92% (active). The growth in test [12] is -80.8% (active); in [13], -94.8% (active); in [14] it was 15.1%; in test [15] it was -86.2% (active); in [16] it was -94.7% (active); in test [18], -18.6% (active).
For the molecule `CC(=O)OCCC/C(=C/c1cc2ccccc2c2ccccc12)[N+](=O)[O-]`, the growth in test [1] is -80.8% (active); in [2], -31.7% (active); in [3] it was -88.9% (active); in test [4] it was -97% (active); in test [5], -72.2% (active); in test [6] it was -91.7% (active). The growth in [20] was -80.1% (active); in test [8] it was -36.1% (active); in [9], -28.7% (active); in test [10], -45.8% (active); in test [19], -100% (active); in test [12], -95.1% (active). Further, the growth was 0.455% (active) in [13]; 44.7% in test [14]; -99.1% (active) in test [16]; -46.2% (active) in test [17]; -29.4% (active) in test [18].
`COc1ccc2cc(-c3nn(-c4ccc(C(=O)O)cc4)cc3CO)ccc2c1`: the growth was 83.2% in [1]; 90.7% in [2]; 106% in test [3]; 86.6% in [4]; 104% in test [5]; 104% in test [6]. The growth in test [20] is 94.5%; in test [8], 102%; in test [9] it was 84.7%; in [10] it was 90.8%; in test [11] it was 95.1%; in [12], 100%. The growth was 106% in test [13]; 107% in [14]; 99.2% in test [15]; 93.5% in test [16]; 97.3% in [17]; 99.8% in test [18].
For the molecule `Cc1cc(N2CCCCC2)nc(NC2CCCC(Nc3ccnc4cc(Cl)ccc34)C2)n1` (centres undefined), the growth in test [1] is -77% (active); in [2], 7.48% (active); in [3], -74.9% (active); in test [4], -99% (active); in [5] it was -61.8% (active); in test [6], -86.2% (active). Moreover, the growth in test [20] was -29% (active); in [8] it was -17.8% (active); in [9], -28.2% (active); in test [10], -53.5% (active); in test [11], -52.4% (active); in test [19] it was -82.9% (active). The growth in test [13] was -38.8% (active); in [14] it was -71.7% (active); in test [15], -33% (active); in [16], -69% (active); in test [17], -48.6% (active); in test [18], -41.8% (active).
